For some of these results: Measured potencies and affinities stand elsewhere.
test: blockers of polyQ-driven CASP3 activation – cell-based (AID 1583); conditions: polyglutamine-induced caspase-3 activation, cell assay; stronger effect = higher value;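 tested at 10 µM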

SMILES	inhibition
C/C=C(\C)C(=O)O[C@H]1C[C@@H](OC(C)=O)[C@@]2(C(=O)OC)CO[C@@H]3C2[C@]12CO[C@](O)(C(=O)OC)[C@H]2[C@](C)(C12O[C@@]1(C)[C@H]1C[C@@H]2OC2OC=C[C@@]21O)[C@@H]3O (stereo partly drawn)	0.47%
C=C1C2CC[C@H]3[C@]4(C)C[C@H](OC5OC(CO)C(OS(=O)(=O)O)C(OS(=O)(=O)O)C5OC(=O)CC(C)C)C[C@@H](C(=O)O)[C@H]4CC[C@]3(C2)[C@H]1O (stereo partly drawn)	13.1%
O=C1CC2OCC=C3CN4CC[C@]56c7ccccc7N1C5[C@H]2[C@H]3CC46 (stereo partly drawn)	-12.5%
C[C@@H]1CC[C@H]2[C@@H](C)C(=O)O[C@@H]3OC4(C)CC[C@@H]1[C@]32OO4	18.8%
COc1ccc2c(c1OC)C(=O)O[C@H]2[C@H]1c2cc3c(cc2CCN1C)OCO3	-1.71%
COc1ccc2c(c1)[C@]13CCCC[C@H]1[C@H](C2)N(C)CC3	-11.5%
CCC(C)C(=O)O[C@H]1[C@H](O)C2C(CN3CC(C)CCC3[C@@]2(C)O)C2C[C@]34O[C@]5(O)C(OC(=O)C(C)(O)C(C)O)CC[C@@]3(C)C5C(OC(C)=O)[C@@H](OC(C)=O)C4[C@@]21O (stereo partly drawn)	19.1%
CC(=O)C1=C(O)C2C3c4c[nH]c5cccc(c45)CC3C(C)(C)N2C1=O (stereo not drawn)	-21.2%

test: yeast 75Q aggregation reduction – 75Q-TubU reporter (AID 1593); conditions: Yeast 75Q polyglutamine aggregation reporter

SMILES	score
C/C=C(\C)C(=O)O[C@H]1C[C@@H](OC(C)=O)[C@@]2(C(=O)OC)CO[C@@H]3C2[C@]12CO[C@](O)(C(=O)OC)[C@H]2[C@](C)(C12O[C@@]1(C)[C@H]1C[C@@H]2OC2OC=C[C@@]21O)[C@@H]3O (stereo partly drawn)	1.31
C=C1C2CC[C@H]3[C@]4(C)C[C@H](OC5OC(CO)C(OS(=O)(=O)O)C(OS(=O)(=O)O)C5OC(=O)CC(C)C)C[C@@H](C(=O)O)[C@H]4CC[C@]3(C2)[C@H]1O (stereo partly drawn)	1.67
O=C1CC2OCC=C3CN4CC[C@]56c7ccccc7N1C5[C@H]2[C@H]3CC46 (stereo partly drawn)	1.28
CO[C@H]1[C@H](O)[C@H](O[C@H]2CC[C@]3(C)C4CC[C@]5(C)C(C6=CC(=O)OC6)CC[C@]5(O)C4CC[C@@H]3C2)O[C@@H](C)[C@@H]1O (stereo partly drawn)	1.23
C[C@@H]1CC[C@H]2[C@@H](C)C(=O)O[C@@H]3OC4(C)CC[C@@H]1[C@]32OO4	0.49
C[C@H]1O[C@@H](O[C@H]2[C@@H](O)C[C@H](O[C@H]3[C@@H](O)C[C@H](O[C@H]4CC[C@]5(C)C6CC[C@]7(C)[C@@H](C8=CC(=O)OC8)CC[C@]7(O)C6CC[C@@H]5C4)O[C@@H]3C)O[C@@H]2C)C[C@H](O)[C@@H]1O (stereo partly drawn)	1.05
COc1ccc2c(c1OC)C(=O)O[C@H]2[C@H]1c2cc3c(cc2CCN1C)OCO3	1.46
COc1ccc2c(c1)[C@]13CCCC[C@H]1[C@H](C2)N(C)CC3	1.32
CCC(C)C(=O)O[C@H]1[C@H](O)C2C(CN3CC(C)CCC3[C@@]2(C)O)C2C[C@]34O[C@]5(O)C(OC(=O)C(C)(O)C(C)O)CC[C@@]3(C)C5C(OC(C)=O)[C@@H](OC(C)=O)C4[C@@]21O (stereo partly drawn)	1.45
CC(=O)C1=C(O)C2C3c4c[nH]c5cccc(c45)CC3C(C)(C)N2C1=O (stereo not drawn)	-0.21

test: restoration of touch response, mutant HTT neurons – whole organism, C. elegans mechanosensory neurons, N-terminal huntingtin (AID 1599); conditions: C. elegans polyQ-huntingtin mechanosensory neurons, stronger effect = higher value

SMILES	rescue above control
C/C=C(\C)C(=O)O[C@H]1C[C@@H](OC(C)=O)[C@@]2(C(=O)OC)CO[C@@H]3C2[C@]12CO[C@](O)(C(=O)OC)[C@H]2[C@](C)(C12O[C@@]1(C)[C@H]1C[C@@H]2OC2OC=C[C@@]21O)[C@@H]3O (stereo partly drawn)	3.11
C=C1C2CC[C@H]3[C@]4(C)C[C@H](OC5OC(CO)C(OS(=O)(=O)O)C(OS(=O)(=O)O)C5OC(=O)CC(C)C)C[C@@H](C(=O)O)[C@H]4CC[C@]3(C2)[C@H]1O (stereo partly drawn)	-8.48
O=C1CC2OCC=C3CN4CC[C@]56c7ccccc7N1C5[C@H]2[C@H]3CC46 (stereo partly drawn)	-0.21
CO[C@H]1[C@H](O)[C@H](O[C@H]2CC[C@]3(C)C4CC[C@]5(C)C(C6=CC(=O)OC6)CC[C@]5(O)C4CC[C@@H]3C2)O[C@@H](C)[C@@H]1O (stereo partly drawn)	-1.89
C[C@@H]1CC[C@H]2[C@@H](C)C(=O)O[C@@H]3OC4(C)CC[C@@H]1[C@]32OO4	21.4
C[C@H]1O[C@@H](O[C@H]2[C@@H](O)C[C@H](O[C@H]3[C@@H](O)C[C@H](O[C@H]4CC[C@]5(C)C6CC[C@]7(C)[C@@H](C8=CC(=O)OC8)CC[C@]7(O)C6CC[C@@H]5C4)O[C@@H]3C)O[C@@H]2C)C[C@H](O)[C@@H]1O (stereo partly drawn)	-1.72
COc1ccc2c(c1OC)C(=O)O[C@H]2[C@H]1c2cc3c(cc2CCN1C)OCO3	-6.7
COc1ccc2c(c1)[C@]13CCCC[C@H]1[C@H](C2)N(C)CC3	-2.69
CCC(C)C(=O)O[C@H]1[C@H](O)C2C(CN3CC(C)CCC3[C@@]2(C)O)C2C[C@]34O[C@]5(O)C(OC(=O)C(C)(O)C(C)O)CC[C@@]3(C)C5C(OC(C)=O)[C@@H](OC(C)=O)C4[C@@]21O (stereo partly drawn)	-3.98
CC(=O)C1=C(O)C2C3c4c[nH]c5cccc(c45)CC3C(C)(C)N2C1=O (stereo not drawn)	9.72

Source: PubChem BioAssay
